Test results published in PubChem BioAssay AID588448 (NMMLSC, 2011).

Molecular target: Integrin alpha-4 (Homo sapiens) (UniProt P13612)
Test: VLA-4 pocket occupancy via HUTS-21 epitope – U937 cells, powder samples, set 2, SAR follow-up (AID 588448)
Details: HUTS-21 LIBS mAb binding, flow cytometry; series mostly up to 66.7 µM; inhibition: at the top concentration;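 active means half-maximal concentration under 30 µM, fit with over 36% top-dose inhibition and error below a fifth of it; inactive means the rest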

Sequence of Integrin alpha-4 (Homo sapiens) (P13612 whole entry, looked up): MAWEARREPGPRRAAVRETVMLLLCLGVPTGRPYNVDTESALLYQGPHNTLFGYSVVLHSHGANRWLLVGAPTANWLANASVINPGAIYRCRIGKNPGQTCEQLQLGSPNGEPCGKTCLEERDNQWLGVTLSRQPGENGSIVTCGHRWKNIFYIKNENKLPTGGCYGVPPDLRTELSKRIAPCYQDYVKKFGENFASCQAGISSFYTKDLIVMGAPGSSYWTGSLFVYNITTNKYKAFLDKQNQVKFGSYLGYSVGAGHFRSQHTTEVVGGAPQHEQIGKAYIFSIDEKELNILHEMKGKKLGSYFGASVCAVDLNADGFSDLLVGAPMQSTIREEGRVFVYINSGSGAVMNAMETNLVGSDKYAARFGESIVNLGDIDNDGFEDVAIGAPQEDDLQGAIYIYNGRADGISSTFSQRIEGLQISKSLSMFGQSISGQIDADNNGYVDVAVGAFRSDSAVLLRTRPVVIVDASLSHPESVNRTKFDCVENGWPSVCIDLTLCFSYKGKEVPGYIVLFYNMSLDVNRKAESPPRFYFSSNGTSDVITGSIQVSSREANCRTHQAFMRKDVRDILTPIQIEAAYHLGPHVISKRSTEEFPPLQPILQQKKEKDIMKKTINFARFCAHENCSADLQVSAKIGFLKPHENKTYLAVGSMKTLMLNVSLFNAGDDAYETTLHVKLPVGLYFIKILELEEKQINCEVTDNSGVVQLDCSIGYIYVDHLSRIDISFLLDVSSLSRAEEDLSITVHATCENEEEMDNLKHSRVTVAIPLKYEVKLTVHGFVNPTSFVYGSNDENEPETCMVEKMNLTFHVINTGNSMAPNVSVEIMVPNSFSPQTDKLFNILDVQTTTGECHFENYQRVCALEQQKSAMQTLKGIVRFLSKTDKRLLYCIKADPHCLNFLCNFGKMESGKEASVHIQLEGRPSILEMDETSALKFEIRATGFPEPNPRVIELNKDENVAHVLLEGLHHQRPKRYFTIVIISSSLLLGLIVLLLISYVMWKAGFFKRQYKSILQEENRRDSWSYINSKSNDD

inhibition, inactive:
COCCn1c(C2CC(=O)N(c3ccccc3C)C2)nc2ccccc21 (centres undefined) 10.7, CCOCCn1c(C2CC(=O)N(c3ccccc3)C2)nc2ccccc21 (centres undefined) 12.3, CC(=O)N(C)Cc1nc2ccccc2n1CCOc1ccc(C)cc1 22.3, COCCn1c(C2CC(=O)N(c3cccc(C)c3)C2)nc2ccccc21 (centres undefined) -13.7, CSc1ccccc1OCc1cc(C(=O)N2CCCC2)no1 7.51, CCN1CC(c2nc3ccccc3n2Cc2ccccc2)CC1=O (centres undefined) 24.2, Cc1cc(C(=O)N2CCCC2c2nc3ccccc3s2)on1 (centres undefined) 22.9, COc1ccccc1N1CCN(CC(=O)c2ccc(F)cc2)CC1 -8.2, COc1ccc(C2CCCN2C(=O)c2sccc2C)cc1OC (centres undefined) 6.87, Cc1cc(C(=O)N2CCCC2c2ccc3c(c2)OCCO3)sc1C (centres undefined) 5.59, CCn1c(C2CC(=O)N(c3ccccc3OC)C2)nc2ccccc21 (centres undefined) 39.6, Cc1ccc(C)n1-c1ccc(C(=O)N(C)Cc2ccco2)cc1 2.7, CCOc1ccccc1N1CC(c2nc3ccccc3n2C)CC1=O (centres undefined) 26.1, Cc1nc(C)c(C(=O)N2CCCC2c2nc3ccccc3s2)s1 (centres undefined) 5.91, O=C1C2CC=CCC2C(=O)N1Cc1csc(Cc2ccccc2)n1 (centres undefined) 15.8, Cc1nc2ccccc2n1CCc1noc(COc2ccccc2)n1 3.66, O=C(c1ccc(OCCN2CCCCC2)cc1)c1c(-c2ccc(O)cc2)sc2cc(O)ccc12 -87.7, CN(Cc1ccco1)C(=O)c1ccc(-n2cnc3ccccc32)cc1 13, COc1cc(OCc2ccccc2)ccc1CN1CCN(C)CC1 -6.27, COc1ccccc1Cn1c(C2CC(=O)N(C)C2)nc2ccccc21 (centres undefined) 4.63, Cc1oc(-c2cccs2)nc1CN1C(=O)C2CC=CCC2C1=O (centres undefined) 4.95, CCN1CC(c2nc3ccccc3n2CCOc2ccccc2)CC1=O (centres undefined) 14.6, COCC(=O)N1CCC2(CCCN(CCc3ccccc3)C2=O)C1 (centres undefined) 38, COCCn1c(C2CC(=O)N(Cc3ccco3)C2)nc2ccccc21 (centres undefined) 7.51, CCn1c(C2CC(=O)N(CCc3ccccc3)C2)nc2ccccc21 (centres undefined) 23.5, CN1CC(c2nc3ccccc3n2CCOc2ccccc2)CC1=O (centres undefined) -8.52, COc1ccc(-c2nn(Cc3ccccc3)cc2C(=O)N2CCC2)cc1 -0.18, Cn1cc(C(=O)N2CCCC2c2nc3ccccc3s2)cn1 (centres undefined) 7.19, Cc1ccc(-c2nc(CN3C(=O)C4CC=CCC4C3=O)cs2)cc1 (centres undefined) 5.59
